MCF10A rereplic: A quantitative high throughput screen for small molecules that induce DNA re-replication in MCF 10a normal breast cells; AID 624296, 2012; MCF 10A DNA re-replication, Hoechst nuclear intensity, 48 h; 350,000 tested, 2.9% active; Potency, µM (doses to about 46.1 µM), for the others: top-dose activity, positive = re-replication, most hits filed as activators; further: % of control where 0% means no effect; nearly all actives have a fitted effect of over 50% in size
KB-3-1 cytotox: qHTS assay for MDR1-selective chemotherapeutics: Primary screen using the parental adenocarcinoma cell KB-3-1. KB-3-1 viability, CellTiter-Glo ATP luminescence, 72 h. Potency, µM (top dose mostly 46.1 µM), most hits filed as cytotoxic. 400,000 tested, 1.4% active. AID 1347075, 2019; further: on the % scale 0 is the no-effect control and ±100 the full control effect; nearly all actives have a fitted effect of over 60% in size
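KB-3-1 cells, DMEM (no phenol red) + 10% FBS; compound by pin transfer, 72 h, 37 °C. Readout: CellTiter-Glo luminescence after 10 min. Data normalized, curve-fitted.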
PINK1 expr mod: A Quantitative High throughput Screen to Identify Chemical Modulators of PINK1 Expression; PINK1 immunofluorescence, high-content cytometry, 24 h; Potency, µM (highest dose often 76.6 µM), for inactives: at the top dose activation (PINK1 increase), actives largely listed as activators; 410,000 tested, 0.2% active; active means well fitted activation curve with a large enough effect; inconclusive means small, poorly fitted or top-dose-only effect; cell line not stated here; further: % of control where 0% means no effect; nearly all actives have a fitted effect of over 65% in size
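Decision-based qHTS: stable cells, 24 h exposure to five compound concentrations, CCCP as control. Fixed cells stained for PINK1 plus nuclear, mitochondrial and cell markers, cytometer read.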
KB-V1 cytotox: qHTS assay for MDR1-selective chemotherapeutics: Primary screen using the drug-selected MDR subline cells KB-V1 | KB-V1 MDR cells viability, CellTiter-Glo, 72 h | Potency, µM (titrated, usually from 46.1 µM), most hits filed as cytotoxic | 400,000 tested, 3.4% active; further: on the % scale 0 is the no-effect control and ±100 the full control effect; nearly all actives have a fitted effect of over 60% in size
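Luminescent ATP read-out (CellTiter-Glo, 10 min) measures survival of drug-selected KB-V1 MDR cells after 72 h, 37 degrees C compound exposure. Medium: phenol-red-free DMEM, 10% FBS. Values from fitted concentration-response curves.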
SW480 rerep: A quantitative high throughput screen for small molecules that induce DNA re-replication in SW480 colon adenocarcinoma cells | SW480 DNA re-replication, Hoechst DNA content imaging, 48 h | Potency, µM (doses to about 46.1 µM), for the others: at the highest dose re-replication activation, hits mostly activators | 340,000 tested, 1.8% active | AID 624297, 2012; further: % of control where 0% means no effect; nearly all actives have a fitted effect of over 55% in size
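Per well, 250 cells were exposed to pinned compound for 48 hr. Nuclear DNA was visualised with Hoechst (40 min, 37 C) and total object intensity recorded by fluorescence scanning.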
PTAP TSG101 blk: qHTS Assay for Iinhibitors of HIV-1 Budding by Blocking the Interaction of PTAP/TSG101. Tumor susceptibility gene 101 protein (Homo sapiens), Q99816. Fluorescence polarization, FITC-PTAP peptide / Tsg101 binding. Potency, µM (series often up to 115 µM), without a hit: at the top dose activity change, negative = inhibition, hits mostly inhibitors. 340,000 tested, under 10 active. AID 493005, 2010; active means well fitted inhibition curve with a large enough effect in the main read-out, with a control signal flat, not every such curve was filed as active; inconclusive means small, poorly fitted or top-dose-only effect, or effect the other way, or a change in a side signal; inactive means no such curve, though single readings can be large or run the other way; further: % of control where 0% means no effect
Target sequence (Q99816 whole entry, looked up): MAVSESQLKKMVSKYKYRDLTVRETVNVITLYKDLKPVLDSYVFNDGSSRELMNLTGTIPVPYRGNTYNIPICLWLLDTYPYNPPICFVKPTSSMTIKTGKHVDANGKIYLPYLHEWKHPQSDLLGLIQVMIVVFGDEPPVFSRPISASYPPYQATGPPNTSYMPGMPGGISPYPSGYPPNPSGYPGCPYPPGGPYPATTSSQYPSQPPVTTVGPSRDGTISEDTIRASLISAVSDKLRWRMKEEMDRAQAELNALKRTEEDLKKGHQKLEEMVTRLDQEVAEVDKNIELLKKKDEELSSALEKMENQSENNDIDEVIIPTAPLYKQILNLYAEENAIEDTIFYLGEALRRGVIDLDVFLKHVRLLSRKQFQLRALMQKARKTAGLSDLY
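Compounds were pin-transferred onto Tsg101 binding domain (10 uM final) in HEPES pH 7.5 buffer, then FITC-PTAP peptide was added at 50 nM final. After 20 min at RT, polarization reported peptide displacement across a qHTS concentration series.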
* = called active by the depositor; i = inactive; ? = inconclusive; nt = no result shown; [ ] = remark or other dose. The list is not random: actives were taken first. Their share in the collection is about 6.8%. Unless noted, the call rests on the fitted dose curve; in most records, active means well fitted curve in the direction sought with a large enough effect; inconclusive means small, poorly fitted or top-dose-only effect, or another doubt; inactive means no such curve, though single readings can be large; an effect the other way counts as inactive or inconclusive. Potency means the concentration at half of the fitted maximal effect.

SMILES	MCF10A rereplic	KB-3-1 cytotox	PINK1 expr mod	KB-V1 cytotox	SW480 rerep	PTAP TSG101 blk
COc1ccc(CN2CCc3nc(N4CCN(c5ccc(F)cc5)CC4)ncc3C2)c(OC)c1OC	nt	i	-1%	?	nt	nt
COCCn1c(SCC(=O)N(C(C)C)C(C)C)nnc1-c1cc2ccccc2cc1O	2%	i	-9%[38.3 µM]	?	-15%	-2%
Cc1cc(C)cc(OCC(=O)Nc2cccc(-c3nnc(-c4ccco4)o3)c2)c1	-2%	i	-4%[38.3 µM]	15µM*	-2%	nt
C[C@@H]1CN(Cc2ccc3c(c2)CN(Cc2cccc4c2OCO4)CCO3)C[C@H](C)O1	nt	nt	0%	nt	nt	nt
O=c1cc(/C=C/c2ccccc2)oc2c1ccc1ccccc12	21µM*	i	16%	?	-5%	-2%
COc1ccc(NC(=O)c2oc3ccccc3c2NC(=O)C2CC2)cc1	1%	i	28%[38.3 µM]	10µM*	1%	-7%
CCOc1ccc(-c2nnc3n2N=C(c2ccc(OC)cc2)CS3)cc1	12%	i	6%	i	2%	-4%
CSc1ccc(-c2nc(CSCC(=O)NCCCN3CCCC3=O)c(C)o2)cc1	1%	i	0%	i	?	1%
Cc1ccc(CCNC(=O)CN2C(=O)COc3ccc(S(=O)(=O)N4CCCCCC4)cc32)cc1	nt	nt	1%	nt	nt	nt
COc1cccc(N=Nc2ccc(O)c3ncccc23)c1	-5%	4.6µM*	12%	i	27%	-2%
CCN(CC)C1Oc2cc3c(cc2C(c2cc(OC)c(O)c(OC)c2)C1C)OCO3 (stereo unspecified)	?	?	1%	?	?	-3%
CC(Oc1ccc(Cl)cc1Cl)c1nc(-c2ccc(NC(=O)c3ccncc3)cc2)no1 (stereo unspecified)	23µM*	?	?	?	?	-7%
O=C(CCc1nc2cccnc2n1Cc1ccccc1)NCc1cccc(Cl)c1	nt	i	5%	i	nt	nt
CCn1c(SCC(=O)NC2CC2)nnc1C(C)Oc1ccccc1 (stereo unspecified)	2%	i	1%	i	21µM*	-9%
Cc1cc(C)nc(N2CCCC(C(=O)Nc3ccc4c(c3)OCCO4)C2)n1 (stereo unspecified)	7%	i	-2%[38.3 µM]	7.3µM*	0%	-2%
CCOc1ccc(CCNc2ncnc3onc(-c4ccc(Cl)cc4)c23)cc1	nt	nt	0%	nt	nt	nt
CCOc1cccc(CN2CCC(n3cc(C(=O)N4CCCCC4)nn3)CC2)c1O	nt	nt	-1%	nt	nt	nt
CC(C)Sc1nc(N2CCOCC2)c2c(c1C#N)CC(C)(C)SC2	?	?	0%	6.5µM*	-6%	-1%
CSc1ccc(C2C(C#N)=C(N)Oc3c2ccc(=O)c2c(C)oc(C)c32)cc1 (stereo unspecified)	18µM*	i	?	i	10%	6%
CCOC(=O)c1ccccc1NC(=O)COC(=O)c1ccc(OCC(=O)N2CCOCC2)c(OCC)c1	1%	i	11%	2.6µM*	-3%	1%
CC(C)CCNC1=CC(=O)CC(c2ccccc2)C1 (stereo unspecified)	?	?	?	i	18µM*	-2%
Cc1cccc(C)c1OCC(=O)Nc1oc(-c2ccccc2)c(-c2ccccc2)c1C#N	?	?	?	16µM*	-70%	-2%
CC1=NN(c2ccccc2)C(=O)/C1=C\c1ccc(Oc2ccc([N+](=O)[O-])cc2[N+](=O)[O-])cc1	?	i	9%	i	14%	-4%
CCN(Cc1ccccc1)C(c1cc2ccc(C)cc2[nH]c1=O)c1nnnn1CCOC (stereo unspecified)	0%	i	-4%	15µM*	1%	0%
Cc1nc2sc(C#N)c(N)c2c2c1CCCC2	-10%	i	1%	i	-4%[9.22 µM]	-5%
SMILES	MCF10A rereplic	KB-3-1 cytotox	PINK1 expr mod	KB-V1 cytotox	SW480 rerep	PTAP TSG101 blk
CCO[C@@H]1OC(C(=O)NCc2nc3ccccc3[nH]2)=C[C@H](C2CC2)[C@H]1CCCO	?	5.2µM*	5%	i	?	1%
CCC[N+]1(CC#CCC(c2ccccc2)c2ccccc2)CCCCC1	29%	2.6µM*	29%	i	23%	-1%
Cc1cccc(NC(=O)CSCC(=O)Nc2ccccc2N2CCCCC2)c1	131%	?	?	16µM*	?	-9%
Cc1ccc2c(c1)N(C)/C(=C/c1cccc[n+]1CCO)S2	-11%	1.8µM*	4%	i	-7%	0%
C=CCn1c(=NC(=O)c2cc(Cl)sc2Cl)sc2cc(S(N)(=O)=O)ccc21	21µM*	i	4%	?	4%	7%
O=C(CC(C(=O)N1CCc2ccccc21)n1ccnc1)N1CCc2ccccc2C1 (stereo unspecified)	15%	i	5%[38.3 µM]	8.2µM*	1%	nt
COc1ccc(NC(=O)/C(C#N)=C/C=C/c2ccco2)cc1	15µM*	7.3µM*	0%	13µM*	8.2µM*	-2%
COC(=O)c1sc(-c2ccc(C(C)(C)C)cc2)cc1NC(=O)COCC(=O)O	21µM*	i	1%	i	-4%	-1%
COc1ccc(-c2cc(C(=O)Oc3ccc(C#N)cc3)no2)cc1	nt	i	0%	?	nt	nt
COc1ccc(CCNc2oc(COc3ccccc3)nc2C#N)cc1	5%	i	0%	16µM*	-1%	0%
Cc1ccc(S(=O)(=O)Nc2c(C)nn(C)c2C)cc1	-5%	i	-1%[38.3 µM]	i	-4%	1%
CC(C)CC(=O)Nc1ccccc1N1CCN(c2ccc(F)cc2)CC1	15%	i	3%	?	1%	-2%

Source: PubChem BioAssay (National Center for Advancing Translational Sciences (NCATS))
